This is an account of results in PubChem BioAssay (EPA / NIEHS).

Values joined by “and” are separate entries in the source; they are usually repeats but may differ in a detail not shown here. Identical values can stand only once. Results filed as inconclusive are left out. Some compounds were tested as several samples or in several runs, with calls that do not always agree. Active and inactive are the calls of the source. Rule for the calls, unless noted: active = hit-call score of the fitted dose curve at least 0.9, where 1 is the maximum; inactive = score below 0.9.

Read-out in experiment [1]: Interleukin-8 (IL8), CXCL8 (gene 3576)
As to the kind of experiment: BSK_3C_IL8: BioMAP Diversity Plus: 3C Assay for Interleukin-8 (IL8) Biomarker Activity (AID 2283020). The settings on record: primary human endothelial cells (HUVEC); actives raise or lower the signal. The procedure, abridged:
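Primary human umbilical vein endothelial cells were dosed for 24 h. IL-8 was quantified by ELISA and fitted bidirectionally against DMSO. Cytotoxicity was assessed in parallel cultures by SRB staining at 560 nm.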

Read-out in experiment [2]: Monokine induced gamma interferon (MIG), CXCL9 (gene 4283)
Nature of the experiment: BSK_3C_MIG: BioMAP Diversity Plus: 3C Assay for Monokine induced gamma interferon (MIG) Biomarker Activity (AID 2283021).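 For AC50: MIG protein level measured by immunoassay in the treated endothelial cultures.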 The settings on record: primary human endothelial cells (HUVEC); actives raise or lower the signal. The procedure, abridged: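 HUVEC primary endothelial cultures dosed with chemical; MIG quantified by ELISA at 24 h. Data fitted bidirectionally against DMSO control, with parallel SRB total-protein staining for cytotoxicity.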

Experiment [3] is described as follows: BSK_3C_SRB: Viability Assessment in the BioMAP Diversity Plus: 3C Assay (AID 2283023).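 Note: fitted both ways against DMSO so a hit may be signal rise or drop.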 The settings on record: primary human endothelial cells (HUVEC). The essentials: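 Cytotoxicity readout in parallel HUVEC 3C cultures: after 24 h compound exposure, cells fixed with 10% TCA, stained with 0.1% SRB and read at 560 nm. Gain or loss relative to DMSO fitted.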

Read-out in experiment [4]: Matrix Metallopeptidase 1 (MMP1), MMP1 (gene 4312)
As to the kind of experiment: BSK_BE3C_MMP1: BioMAP Diversity Plus: BE3C Assay for Matrix Metallopeptidase 1 (MMP1) Biomarker Activity (AID 2283024). The settings on record: primary human bronchial epithelial cells; actives raise or lower the signal. The procedure, abridged: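 Human primary bronchial epithelial cells (BE3C system) dosed for 24 h; MMP-1 quantified by ELISA. Bidirectional fit against DMSO; cytotoxicity tracked in parallel cultures by SRB total-protein staining.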

A short description of experiment [5]: BSK_3C_Vis: BioMAP Diversity Plus: 3C Assay for Morphology Visualization (AID 2283025).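 Note: fitted both ways so gain or loss versus DMSO counts.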 Conditions: primary human endothelial cells (HUVEC). The essentials: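 Human umbilical vein endothelial cell morphology was inspected by light microscopy 24 h after chemical dosing; scored bidirectionally relative to DMSO.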
Read-out in experiment [6]: Pselectin, SELP (gene 6403)
Nature of the experiment: BSK_4H_Pselectin: BioMAP Diversity Plus: 4H Assay for Pselectin Biomarker Activity (AID 2283026). Conditions: primary human endothelial cells (HUVEC); actives raise or lower the signal. The essentials: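 Primary human umbilical vein endothelial cells were treated 24 h, and cell-surface P-selectin was then quantified by ELISA. Bidirectional fit versus DMSO; cytotoxicity checked in parallel cultures by SRB total-protein staining.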

A short description of experiment [7]: BSK_4H_SRB: Viability Assessment in the BioMAP Diversity Plus: 4H Assay (AID 2283027).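 For AC50: curves fitted both ways versus DMSO so AC50 may be loss or gain.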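 Note: cells exposed to compound for 24 h before staining.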 Conditions: primary human endothelial cells (HUVEC). The essentials:
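Absorbance at 560 nm of SRB-stained total protein served as the viability read-out in confluent primary human umbilical vein endothelium 24 h after chemical treatment. Curves were fitted bidirectionally against DMSO as negative control.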

Experiment [8] in a line: BSK_BE3C_SRB: Viability Assessment in the BioMAP Diversity Plus: BE3C Assay (AID 2283028).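 For AC50: fitted both ways so AC50 may mark signal gain or loss versus DMSO.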 Conditions: primary human bronchial epithelial cells. The essentials:
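Cytotoxicity read-out: SRB (0.1%) staining of TCA-fixed (10%) human lung bronchial epithelial cells, absorbance 560 nm, 24 h post-dosing. Curves fitted both directions relative to DMSO.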

Read-out in experiment [9]: Thrombomodulin, THBD (gene 7056)
As to the kind of experiment: BSK_3C_Thrombomodulin: BioMAP Diversity Plus: 3C Assay for Thrombomodulin Biomarker Activity (AID 2283029). Conditions: primary human endothelial cells (HUVEC); actives raise or lower the signal. The procedure, abridged:
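Human umbilical vein endothelial cells were exposed to chemicals for 24 h; cell-surface thrombomodulin quantified by ELISA, with bidirectional fitting against DMSO baseline.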

Read-out in experiment [10]: Urokinase-type plasminogen activator receptor (uPAR), PLAUR (gene 5329)
As to the kind of experiment: BSK_4H_uPAR: BioMAP Diversity Plus: 4H Assay for Urokinase-type plasminogen activator receptor (uPAR) Biomarker Activity (AID 2283030). The settings on record: primary human endothelial cells (HUVEC); actives raise or lower the signal. The essentials:
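uPAR level read by ELISA on HUVEC cultures (BioMAP 4H) 24 h post-dosing, analyzed for gain or loss relative to DMSO. Parallel SRB staining assessed overt cytotoxicity.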

Read-out in experiment [11]: Vascular endothelial growth factor receptor 2 (Homo sapiens) (UniProt P35968)
Nature of the experiment: BSK_4H_VEGFRII: BioMAP Diversity Plus: 4H Assay for Vascular endothelial growth factor receptor 2 (VEGFR2) Biomarker Activity (AID 2283031).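 For AC50: cell-surface VEGFR2 protein level quantified by ELISA.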 Conditions: primary human endothelial cells (HUVEC); actives raise or lower the signal. The essentials:
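Measured by ELISA after 24 h of compound treatment: VEGFR2 on primary human umbilical vein endothelial cells, fitted in both directions relative to DMSO. Parallel cultures received SRB staining (560 nm) for overt cytotoxicity.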

Read-out in experiment [12]: Human Leukocyte Antigen - DR isotype (HLADR), HLA-DRA (gene 3122)
As to the kind of experiment: BSK_BE3C_HLADR: BioMAP Diversity Plus: BE3C Assay for Human Leukocyte Antigen - DR isotype (HLADR) Biomarker Activity (AID 2283032). The settings on record: primary human bronchial epithelial cells; actives raise or lower the signal. The essentials: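 Human primary bronchial epithelial cells (BE3C system) exposed to compound for 24 hours; cell-surface HLA-DR measured by ELISA, fitted bidirectionally relative to DMSO. Total protein by SRB in parallel cultures tracked cytotoxicity.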

Read-out in experiment [13]: Vascular cell adhesion molecule 1 (VCAM1), VCAM1 (gene 7412)
Nature of the experiment: BSK_4H_VCAM1: BioMAP Diversity Plus: 4H Assay for Vascular cell adhesion molecule 1 (VCAM1) Biomarker Activity (AID 2283033). Conditions: primary human endothelial cells (HUVEC); actives raise or lower the signal. The essentials:
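Primary human umbilical vein endothelial cells, 4H stimulation system, treated for 24 h; cell-surface VCAM-1 quantified by ELISA. Bidirectional fitting against DMSO; cytotoxicity tracked by SRB total-protein staining in parallel cultures.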

Read-out in experiment [14]: Monokine induced gamma interferon (MIG), CXCL9 (gene 4283)
As to the kind of experiment: BSK_BE3C_MIG: BioMAP Diversity Plus: BE3C Assay for Monokine induced gamma interferon (MIG) Biomarker Activity (AID 2283035). Conditions: primary human bronchial epithelial cells; actives raise or lower the signal. The procedure, abridged:
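MIG level was determined by ELISA after 24 h chemical treatment of primary human bronchial epithelial cells. Values were fitted bidirectionally with DMSO as the negative control and activity baseline.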

Read-out in experiment [15]: Transforming growth factor beta 1 (TGFb1), TGFB1 (gene 7040)
Nature of the experiment: BSK_BE3C_TGFb1: BioMAP Diversity Plus: BE3C Assay for Transforming growth factor beta 1 (TGFb1) Biomarker Activity (AID 2283036). The settings on record: primary human bronchial epithelial cells; actives raise or lower the signal. The procedure, abridged:
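Primary human bronchial epithelial cells dosed with chemical; TGF-b1 measured by ELISA 24 h after dosing. Bidirectional curve fitting against DMSO negative control; SRB total-protein staining in parallel cultures gauged cytotoxicity.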

Read-out in experiment [16]: Plasminogen activator inhibitor-1 (PAI1), SERPINE1 (gene 5054)
Nature of the experiment: BSK_BE3C_PAI1: BioMAP Diversity Plus: BE3C Assay for Plasminogen activator inhibitor-1 (PAI1) Biomarker Activity (AID 2283037). Conditions: primary human bronchial epithelial cells; actives raise or lower the signal. The procedure, abridged: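 Primary human bronchial epithelial cells (BE3C system) exposed 24 h; PAI-1 quantified by ELISA. Parallel sulforhodamine B staining of total protein flags cytotoxicity. Bidirectional fit versus DMSO.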

The target of experiment [17] is human Vitamin D Receptor (VDR), VDR (gene 7421) (UniProt P11473). As to the kind of experiment: ATG_VDR_TRANS: Attagene TRANS-FACTORIAL HepG2 Assay for human Vitamin D Receptor (VDR) (AID 2283022; active = hit-call score of the fitted dose curve at least 0.9, where 1 is the maximum). The procedure, abridged:
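Transactivation by an exogenous VDR-Gal4 chimera in transiently transfected HepG2 cells was measured as reporter transcript level 24 hours after chemical treatment. RT-PCR products were analysed by capillary electrophoresis and fitted in the positive direction relative to DMSO.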

Read-out in experiment [18]: Interferon-gamma inducible Protein 10 (IP10), CXCL10 (gene 3627)
As to the kind of experiment: BSK_BE3C_IP10: BioMAP Diversity Plus: BE3C Assay for Interferon-gamma inducible Protein 10 (IP10) Biomarker Activity (AID 2283034). Conditions: primary human bronchial epithelial cells; actives raise or lower the signal. The essentials: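 Primary human bronchial epithelial cells, with IP-10 measured by ELISA 24 hours after chemical dosing. Bidirectional fit against DMSO; cytotoxicity checked by SRB total protein staining in parallel cultures.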

Read-out in experiment [19]: urokinase plasminogen activator (uPA), PLAU (gene 5328)
As to the kind of experiment: BSK_BE3C_uPA: BioMAP Diversity Plus: BE3C Assay for urokinase plasminogen activator (uPA) Biomarker Activity (AID 2283038).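 Note: uPA protein level quantified by ELISA in cell cultures; uPA read one day after compound addition.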 Conditions: primary human bronchial epithelial cells; actives raise or lower the signal. The essentials: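 ELISA for uPA on human primary bronchial epithelial cultures 24 h post-treatment, gain or loss against DMSO. Parallel SRB staining (0.1% after 10% TCA fixation, 560 nm) assessed overt cytotoxicity.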

Read-out in experiment [20]: Urokinase-type plasminogen activator receptor (uPAR), PLAUR (gene 5329)
As to the kind of experiment: BSK_BE3C_uPAR: BioMAP Diversity Plus: BE3C Assay for Urokinase-type plasminogen activator receptor (uPAR) Biomarker Activity (AID 2283039).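 Note: uPAR protein level measured by ELISA on the cells; cells exposed to compound for one day before measurement.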 The settings on record: primary human bronchial epithelial cells; actives raise or lower the signal. The procedure, abridged:
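Primary human bronchial epithelial cells dosed for 24 h; uPAR quantified by ELISA with bidirectional fitting against DMSO. Overt cytotoxicity assessed in parallel cultures by SRB total-protein staining (0.1% SRB, 560 nm).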

Sequence of human Vitamin D Receptor (VDR), VDR (gene 7421) (P11473 whole entry, looked up, the tested form may be a part): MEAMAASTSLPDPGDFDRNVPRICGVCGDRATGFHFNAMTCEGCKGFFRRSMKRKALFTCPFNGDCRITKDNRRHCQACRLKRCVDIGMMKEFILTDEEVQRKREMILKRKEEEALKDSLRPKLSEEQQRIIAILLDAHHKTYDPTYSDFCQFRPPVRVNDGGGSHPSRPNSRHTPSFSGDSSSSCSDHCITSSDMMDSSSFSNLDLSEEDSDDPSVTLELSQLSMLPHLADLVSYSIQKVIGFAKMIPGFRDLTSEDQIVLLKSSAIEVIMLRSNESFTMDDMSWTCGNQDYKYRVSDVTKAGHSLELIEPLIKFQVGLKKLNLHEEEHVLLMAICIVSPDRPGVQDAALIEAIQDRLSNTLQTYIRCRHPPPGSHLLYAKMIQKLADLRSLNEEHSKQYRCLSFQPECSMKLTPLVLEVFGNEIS

The term AC50 denotes the midpoint of the concentration-response curve, whichever way the signal moves. Take `CCCCCCCOC(=O)c1ccccc1C(=O)OCCCCCCC`: the result in experiment [1], in [2], in experiment [3], in experiment [4], in [5] and in [6] was inactive. The result in experiment [7], in experiment [8], in [9], in [11], in [12] and in experiment [13] was inactive. In addition, the outcome in [14], in experiment [15] and in experiment [16] was inactive. The AC50 in [10] was 4.08 µM (active).
`CCCCCCCCC(F)(F)C(F)(F)C(F)(F)C(F)(F)C(F)(F)C(F)(F)F`: the result in experiment [1], in experiment [2], in experiment [17], in experiment [3], in experiment [4] and in experiment [6] was inactive. Moreover, the outcome in [7], in [8], in experiment [10], in experiment [11], in [12] and in experiment [13] was inactive. The outcome in [18], in experiment [14], in experiment [16], in [19] and in experiment [20] was inactive.
Consider `O=C(O)C(F)(OC(F)(F)C(F)(OC(F)(F)C(F)(F)C(F)(F)F)C(F)(F)F)C(F)(F)F` (stereo not given), for which the outcome in experiment [1], in experiment [2], in experiment [17], in [3], in experiment [4] and in experiment [6] was inactive. The result in experiment [7], in experiment [8], in experiment [9], in experiment [10], in [11] and in experiment [12] was inactive. The result in experiment [13], in [14], in experiment [16] and in experiment [20] was inactive.
In the case of `Nc1cc(Cl)c(N)c(Cl)c1`, in experiment [17], the call was inactive.
Still for that read-out and setting: as for `CCCCCC=O`, the entry is “inactive”.
Regarding `FC(F)(I)C(F)(F)C(F)(F)C(F)(F)I`, the AC50 is 46.1 µM (active) and 53.1 µM (active) and 53.3 µM (active) in [1]; 52.8 µM (active) and 46.1 µM (active) and 55.3 µM (active) in [2]; 55 µM (active) and 51 µM (active) and 51.9 µM (active) in experiment [3]; 44 µM (active) and 50.6 µM (active) and 22.7 µM (active) in experiment [4]; 47.9 µM (active) and 30 µM (active) and 44.7 µM (active) in experiment [6]; 56.2 µM (active) and 42.7 µM (active) and 50.5 µM (active) in experiment [7]. For the same molecule, the AC50 in experiment [8] was 50.1 µM (active) and 43.1 µM (active) and 44.2 µM (active); in experiment [10] it was 50.3 µM (active) and 57.1 µM (active); in experiment [11], 18.7 µM (active) and 45.2 µM (active); in experiment [12] it was 49.2 µM (active) and 46.2 µM (active) and 46.8 µM (active); in [13] it was 22.9 µM (active) and 53.8 µM (active) and 54.1 µM (active); in experiment [14] it was 48.9 µM (active). In experiment [16], the AC50 is 50.8 µM (active). For the same molecule, the outcome in experiment [10], in [11], in [14] and in experiment [16] was inactive.
As to `OC[C@@H](O)[C@@H](O)[C@H](O)[C@@H](O)CO`, in experiment [17], the result was inactive.
Still for that read-out and setting: the entry for `O=C(OCCOCCOCCOC(=O)c1ccccc1)c1ccccc1` is “inactive”.
On to `C=CC(F)(F)C(F)(F)C(F)(F)C(F)(F)C(F)(F)C(F)(F)C(F)(F)C(F)(F)C=C`, for which the outcome in [1], in experiment [2], in experiment [3], in [4], in experiment [6] and in [7] was inactive. Besides, the outcome in experiment [8], in experiment [10], in experiment [11], in [12], in [13] and in [18] was inactive. Further, the result in experiment [14], in experiment [16] and in [19] was inactive.
